Measurements as given in PubChem BioAssay (NCI).
This is part of a sample that, as a whole, favours compounds with a hit. Of some 83,000 tested, about 20% had one in any assay.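 A percent growth of 40 corresponds to 60% growth inhibition; 0 means no net growth; -100 means all cells died. Active threshold: below 10.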 Active and inactive are the calls of the source.

Key:
Experiment in all cases: NCI-60 one-dose screen, 48 h (100 = growth as untreated, 0 = no growth, -100 = all killed)
Settings in all cases: 10 µM unless noted
SK-MEL-2 melanoma = tested on: SK-MEL-2 melanoma
EKVX NSCLC = tested on: EKVX NSCLC
SN12C renal = tested on: SN12C renal
UO-31 renal = tested on: UO-31 renal
TK-10 renal = tested on: TK-10 renal
ACHN renal = tested on: ACHN renal
CAKI-1 renal = tested on: CAKI-1 renal
CCRF-CEM leukemia = tested on: CCRF-CEM leukemia
MOLT-4 leukemia = tested on: MOLT-4 leukemia
SR leukemia = tested on: SR leukemia
RPMI-8226 leukemia = tested on: RPMI-8226 leukemia
OVCAR-8 ovarian = tested on: OVCAR-8 ovarian
OVCAR-5 ovarian = tested on: OVCAR-5 ovarian
OVCAR-4 ovarian = tested on: OVCAR-4 ovarian
SK-OV-3 ovarian = tested on: SK-OV-3 ovarian
IGROV1 ovarian = tested on: IGROV1 ovarian
OVCAR-3 ovarian = tested on: OVCAR-3 ovarian
HS 578T breast = tested on: HS 578T breast
NCI/ADR-RES ovarian = tested on: NCI/ADR-RES ovarian

Measured: growth

Nc1c(C(=O)Nc2cccc3ccncc23)sc2nc3c(cc12)C(=O)CCC3
active: OVCAR-3 ovarian 3.84%
inactive: SK-MEL-2 melanoma 25.1% | EKVX NSCLC 62.1% | SN12C renal 54.5% | UO-31 renal 57.7% | TK-10 renal 68.2% | ACHN renal 51.2% | CAKI-1 renal 37.7% | CCRF-CEM leukemia 21.5% | MOLT-4 leukemia 85.2% | SR leukemia 33.3% | RPMI-8226 leukemia 64.6% | OVCAR-8 ovarian 68.1% | OVCAR-5 ovarian 68.5% | OVCAR-4 ovarian 80.7% | SK-OV-3 ovarian 35.3% | IGROV1 ovarian 57.8% | HS 578T breast 21.3% | NCI/ADR-RES ovarian 68.4%

COc1ccc2c(Nc3ccc(NS(C)(=O)=O)cc3)c3ccccc3nc2c1
inactive: SN12C renal 10.3% | CCRF-CEM leukemia 11% | OVCAR-4 ovarian 11.8% | SK-OV-3 ovarian 20.5% | NCI/ADR-RES ovarian 32.7%
active: SK-MEL-2 melanoma -70.4% | EKVX NSCLC 6.78% | UO-31 renal -41.5% | TK-10 renal 9.37% | ACHN renal -3.55% | CAKI-1 renal -22.6% | MOLT-4 leukemia 2.19% | SR leukemia -11.6% | RPMI-8226 leukemia 1.1% | OVCAR-8 ovarian 8% | OVCAR-5 ovarian 4.43% | IGROV1 ovarian 3.52% | OVCAR-3 ovarian -22.3% | HS 578T breast -17.1%

CC(C)(C#N)N1CCN(c2ccccc2Cl)CC1
inactive: SK-MEL-2 melanoma 103% | EKVX NSCLC 97.2% | SN12C renal 108% | UO-31 renal 81.8% | TK-10 renal 104% | ACHN renal 109% | CAKI-1 renal 94.5% | CCRF-CEM leukemia 100% | MOLT-4 leukemia 97.8% | SR leukemia 101% | RPMI-8226 leukemia 105% | OVCAR-8 ovarian 93.9% | OVCAR-5 ovarian 97.2% | OVCAR-4 ovarian 119% | SK-OV-3 ovarian 103% | IGROV1 ovarian 106% | OVCAR-3 ovarian 101% | HS 578T breast 96.4% | NCI/ADR-RES ovarian 98.8%

CCOc1ccc(/C=N/Nc2cc(C)nc3ccc(Cl)cc23)cc1
inactive: SK-MEL-2 melanoma 91% | EKVX NSCLC 81.7% | UO-31 renal 47.6% | TK-10 renal 121% | ACHN renal 51.2% | CAKI-1 renal 78.2% | OVCAR-8 ovarian 45.2% | OVCAR-5 ovarian 79.2% | OVCAR-4 ovarian 56.8% | SK-OV-3 ovarian 84.1% | IGROV1 ovarian 45.4% | HS 578T breast 92.3% | NCI/ADR-RES ovarian 45.9%
active: SN12C renal -26% | CCRF-CEM leukemia 0.25% | MOLT-4 leukemia -30.5% | SR leukemia -9.13% | RPMI-8226 leukemia -1.34% | OVCAR-3 ovarian -16.3%

Nc1c(C(=O)Nc2ccc(Cl)cc2)cc(-c2nc3ccccc3s2)c(=O)n1NS(=O)(=O)c1ccc(Cl)cc1
inactive: SK-MEL-2 melanoma 102% | EKVX NSCLC 85.8% | SN12C renal 95% | UO-31 renal 85.9% | TK-10 renal 147% | ACHN renal 103% | CAKI-1 renal 86.4% | CCRF-CEM leukemia 97.6% | MOLT-4 leukemia 91.5% | SR leukemia 95.2% | RPMI-8226 leukemia 92.6% | OVCAR-8 ovarian 100% | OVCAR-5 ovarian 101% | OVCAR-4 ovarian 94.4% | SK-OV-3 ovarian 101% | IGROV1 ovarian 97.4% | OVCAR-3 ovarian 105% | HS 578T breast 98.4% | NCI/ADR-RES ovarian 105%

COc1ccc(CNCCN2C(=O)c3ccc4c5c(ccc(c35)C2=O)C(=O)N(CCNCc2ccc(OC)cc2)C4=O)cc1
active: SK-MEL-2 melanoma -74.2% | EKVX NSCLC -69.3% | SN12C renal -87.9% | UO-31 renal -76.6% | TK-10 renal -61.7% | ACHN renal -74.3% | CAKI-1 renal -53.8% | CCRF-CEM leukemia -16.3% | MOLT-4 leukemia -36.1% | SR leukemia -29.4% | RPMI-8226 leukemia -35.2% | OVCAR-8 ovarian -67.3% | OVCAR-5 ovarian -72.7% | OVCAR-4 ovarian -99.5% | SK-OV-3 ovarian -68.1% | IGROV1 ovarian -58.4% | OVCAR-3 ovarian -95.5% | HS 578T breast -41.1% | NCI/ADR-RES ovarian -25.9%

O=C1CCC(NC(=S)Nc2ccccc2)N1 (configuration not stated)
inactive: SK-MEL-2 melanoma 103% | EKVX NSCLC 117% | SN12C renal 97.4% | UO-31 renal 95.3% | TK-10 renal 101% | ACHN renal 109% | CAKI-1 renal 106% | CCRF-CEM leukemia 97.2% | MOLT-4 leukemia 106% | SR leukemia 93.8% | RPMI-8226 leukemia 101% | OVCAR-8 ovarian 107% | OVCAR-5 ovarian 111% | OVCAR-4 ovarian 107% | SK-OV-3 ovarian 117% | IGROV1 ovarian 102% | OVCAR-3 ovarian 106% | HS 578T breast 105% | NCI/ADR-RES ovarian 96.9%

COc1cc2nc(-c3ccc(C(F)(F)F)cc3)cc(OCCN3CCC(O)CC3)c2cc1OC
inactive: SK-MEL-2 melanoma 103% | EKVX NSCLC 61.9% | SN12C renal 57.5% | UO-31 renal 52.4% | TK-10 renal 86.1% | ACHN renal 75.5% | CAKI-1 renal 34.6% | CCRF-CEM leukemia 84.8% | MOLT-4 leukemia 77% | SR leukemia 35.4% | RPMI-8226 leukemia 41.2% | OVCAR-8 ovarian 80% | OVCAR-5 ovarian 51% | OVCAR-4 ovarian 88.3% | SK-OV-3 ovarian 85.4% | IGROV1 ovarian 42.1% | OVCAR-3 ovarian 93.8% | HS 578T breast 79.1% | NCI/ADR-RES ovarian 53.5%
